Source: PubChem (National Center for Advancing Translational Sciences (NCATS))
Hits are enriched below; roughly 2.8% of the tested compounds scored in any of these assays.
ATXN viability = Viability Counterscreen for Primary qHTS for Inhibitors of ATXN expression | S2 cells (HEK-293 line with an ATXN2-luciferase reporter) viability, CellTiter-Fluor protease fluorescence, 24 h | Potency, µM (titrated, usually from 56.7 µM), usual class: cytotoxic | hit rate 0.49% among 400,000 | AID 651635, 2014; further: nearly all actives have a fitted effect of over 40% in size
HTT cytoprotect = qHTS Multiplex Assay to Identify Dual Action Probes in a Cell Model of Huntington: Cytoprotection (ATP); hit rate 0.14% among 230,000; Potency, µM (top dose mostly 56.4 µM), for inactives: cytoprotection (ATP increase), actives largely listed as activators; AID 1471, 2008; PC12 HTT-Q103 induced, cytoprotection, ATP luminescence, 40 h; further: % of control where 0% means no effect; nearly all actives have a fitted effect of over 45% in size
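PC12 cells stably carrying ecdysone-inducible Htt exon 1 (Q103)–GFP were induced with 100 nM tebufenozide (final) alongside library compounds in a dose series. Cytoprotection was scored as retained ATP by ATPlite luminescence.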
HTT aggregate = qHTS Multiplex Assay to Identify Dual Action Probes in a Cell Model of Huntington: Aggregate Formation (GFP); PC12 HttQ103-GFP aggregates, Acumen cytometry, 40 h; Potency, µM (series often up to 46.1 µM), for inactives: at the highest dose activity change, negative = inhibition, hits mostly inhibitors; hit rate 1.1% among 220,000; AID 1688, 2009; further: on the % scale 0 is the no-effect control and ±100 the full control effect; nearly all actives have a fitted effect of over 60% in size
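Quantitative HTS on tebufenozide-induced (100 nM) PC12 cells stably expressing polyQ103 Huntingtin exon 1–GFP. Reduction of bright GFP aggregates, detected by laser scanning cytometry after lysis, identified actives across the titration.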
ATXN2 expr inh = Primary qHTS for Inhibitors of ATXN expression | hit rate 0.72% among 360,000 | HEK-293 ATXN2-luciferase reporter, luminescence, 24 h | Potency, µM (highest dose often 57 µM), inactives show top-dose activity change, negative = inhibition, most hits filed as inhibitors | AID 1745845, 2022; further: on the % scale 0 is the no-effect control and ±100 the full control effect; nearly all actives have a fitted effect of over 55% in size
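ATXN2-luciferase reporter cells (luciferase flanked by upstream and downstream ATXN2 gene portions) were treated 24 h at 37 °C with compounds at up to 57 uM. SteadyGlo luminescence gave expression; GF-AFC fluorescence gave viability.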
HepG2 tox = qHTS for Inhibitors of TGF-b: Cytotox Counterscreen | HepG2 CAGA-GFP viability, ATP luminescence, 18 h | Potency, µM (series often up to 46.1 µM), inactives show top-dose activity change, negative = cytotoxicity, hits mostly cytotoxic | hit rate 0.76% among 410,000
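CellTiter-Glo luminescence gave cytotoxicity after 18 hours at 37 degrees C. The cells were HepG2 CAGA-GFP in 1% FBS DMEM, stimulated with 500 pg/mL TGF-beta after compound addition. %Activity was normalised to no-cell wells (complete cell-killing) and DMSO (no toxicity), and curves were fitted and classified.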
TGFb inhibitor = qHTS for Inhibitors of TGF-b; Potency, µM (series often up to 46.1 µM), for inactives: at the top dose activity, negative = inhibition, most hits filed as inhibitors; HepG2 CAGA-GFP TGF-b/SMAD3 reporter, GFP fluorescence, 18 h; TGF-beta stimulated, 500 pg/mL final; hit rate 1.2% among 410,000; AID 588855, 2011; further: on the % scale 0 is the no-effect control and ±100 the full control effect; nearly all actives have a fitted effect of over 65% in size
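Inhibition was scored as loss of TGF-beta-induced (500 pg/mL final, 18 hours, 37 degrees C) GFP in HEPG2 cells carrying a CAGA-GFP reporter, in DMEM with 1% FBS. Well GFP was summed per cell; Activity was normalised to unstimulated and stimulated DMSO wells, then concentration-response fitting.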
The depositor's hits bear a star; i = inactive; ? = inconclusive; . = no result shown; [ ] = dose if it differs, or a comment. The call rests on the fitted dose curve; in most records, active means well fitted curve in the direction sought with a large enough effect; inconclusive means small, poorly fitted or top-dose-only effect, or another doubt; inactive means no such curve, though single readings can be large; an effect the other way counts as inactive or inconclusive. Potency means the concentration at half of the fitted maximal effect.

SMILES	ATXN viability	HTT cytoprotect	HTT aggregate	ATXN2 expr inh	HepG2 tox	TGFb inhibitor
CCc1ccc2nc(N3CCN(C(=O)C4CC4)CC3)sc2c1	.	.	.	.	-28%	-5%
Cc1occc1C(=O)Nc1ccc(S(N)(=O)=O)cc1	i	10%[10 µM]	-4%[9.22 µM]	.	0%	-6%
C[C@@H]1CN([C@H](C)CO)S(=O)(=O)c2ccc(C#CC3CCCC3)cc2O[C@H]1CN(C)C(=O)Cc1ccccc1	22µM*	.	.	?	16µM*	?
CC(C)c1cnn2c(NCc3ccccc3)cc(N[C@@H](CO)[C@H](O)CO)nc12	.	.	.	0.27µM*	.	.
O=C(CCCl)NCCc1ccccc1	i	.	.	9%	.	.
CCNC(=O)CC1C(=O)N(C)C(=S)N1NC(=O)c1ccc(Cl)cc1 (stereo not drawn)	i	-6%	27%	-6%	-24%	-1%
CCn1c(CNc2ccc(C(=O)O)cc2)nc2ccccc21	i	-17%	-10%	5%	-6%	-8%
COCCNC(=O)C1(C(F)(F)F)C/C(=C/CCO)CCCO1 (stereo not drawn)	.	.	.	.	0%	-6%
Cc1nn(-c2ccccc2)c(C)c1C(=O)OCC(=O)Nc1ccccc1F	i	.	.	45%	-33%	-15%
Cc1ccc(-c2cn3nc(C)c(C)nc3n2)cc1	.	-127%[0.074 µM]	7%	6.3µM*	-30%	14%
O=S(=O)(Cc1cc(Cl)nc(-c2ccccc2)n1)c1ccccc1	?	42%[10 µM]	13%	32µM*	-18%	?
CC(=O)N/C(=C/c1ccc2c(c1)OCO2)C(=O)NCC(=O)O	i	.	3.2µM*	3%	-3%	-2%
CC1(C)CC(NC(=O)COc2ccc(Cl)cc2Cl)CC(C)(C)N1	i	.	.	-9%	-2%	10%
O=C(CN1C(=O)c2cccc3cccc(c23)C1=O)N1CCN(Cc2ccc3c(c2)OCO3)CC1	i	20%[10 µM]	18µM*	?	-34%	-17%
O=C1C=C(Nc2ccccc2)c2ccccc2C1=O	28µM*	-186%	4.5µM*	?	3.5µM*	3.2µM*
CC(C)NC(=O)CN1C(=O)c2ccccc2S1(=O)=O	i	1%[10 µM]	13%[9.22 µM]	-5%	3%	-1%
CC(O)CCCCCCC/C=C/C=C/C(N)=O (stereo not drawn)	.	15%[10 µM]	.	.	.	.
Cc1cc(N/N=C/c2ccc3c(c2)OCO3)nc2ccccc12	i	2%[10 µM]	-10%[9.22 µM]	-11%	20µM*	-8%
O=C(CCC(=O)N/N=C/c1ccccc1O)NCc1ccccc1	i	4%[10 µM]	10µM*	-25%	-33%	0%
O=Nc1c(-c2c(O)[nH]c3cc(Br)ccc23)[nH]c2ccccc12	11µM*	.	.	?	7.9µM*	8.9µM*
CC(C)C[C@H](NC(=O)[C@@H](NC(=O)c1cccc(-c2ccccc2)n1)[C@@H](C)O)B(O)O	.	.	.	0.061µM*	.	.
C=CC(=O)N1C/C(=C/c2ccccc2)C(=O)/C(=C\c2ccccc2)C1	9.5µM*	.	.	6.7µM*	1.8µM*	2.2µM*
Cc1nnc(N2CCC(C(=O)NCCc3ccccc3Cl)CC2)c2nn(-c3ccccc3)c(C)c12	?	.	.	-36%	-54%	?
CN(C)CCCn1cnc2c(c1=N)C(c1ccccc1)c1ccc3ccccc3c1O2 (stereo not drawn)	?	.	.	.	-102%	?
N#Cc1nc(Cc2ccccc2)oc1NCc1cccnc1	i	-17%[0.074 µM]	-8%	3%	-14%	-1%
SMILES	ATXN viability	HTT cytoprotect	HTT aggregate	ATXN2 expr inh	HepG2 tox	TGFb inhibitor
CC(C)c1nc(N2CCN(C(=O)c3ccco3)CC2)c(C#N)c2c1COC(C)(C)C2	i	.	.	-19%	-1%	4%
COc1ccc(-c2csc3ncnc(NCCN4CCOCC4)c23)cc1	i	-26%	13µM*	-19%	-3%	-6%
CC(C)CSc1nnc(CNC(=O)c2ccccn2)n1C	i	.	.	.	.	.
COc1ccc(C)cc1NC(=O)COC(=O)c1c(C)nn(-c2ccccc2)c1C	?	.	.	22µM*	-15%	-9%
O=C(N/N=C/c1cccc(O)c1)c1ccc(NC(=O)C2CCCCC2)cc1	i	.	.	-1%	-1%	-1%
O=C(N/N=C/c1cccc2cccnc12)c1ccccc1O	3.5µM*	-34%[10 µM]	-10%[9.22 µM]	.	-16%	?
COC(=O)c1ccc(NC(=O)c2cn(-c3ccccc3)nc2-c2ccncc2)cc1	i	25%[10 µM]	12%	5%	7.1µM*	8%
CCCn1c(CN2CCN(c3cccc(Cl)c3)CC2)nc2c1c(=O)n(C)c(=O)n2C	i	-128%	5.6µM*	-30%	-39%	-24%
Nc1ncnc2c1ncn2[C@H]1O[C@@H](CSCC[C@@H](N)C(=O)O)[C@H](O)[C@@H]1O	.	12%	.	.	.	.
Oc1cccc2ccc(SSc3ccc4cccc(O)c4n3)nc12	.	-16%[10 µM]	.	.	.	.
Cc1ccc2oc(-c3cccc(NC(=O)COc4ccc(Cl)cc4)c3C)nc2c1	.	.	.	.	-12%	-5%
